Compound activity: PubChem, several laboratories
Compounds with a hit are over-represented: about 4.5% of the library has one in this group of screens.
PfHsp90 set2 = inhibits growth of yeast expressing Plasmodium falciparum Hsp90 | AID 504621 | 310,000 compounds, 0.32% hits | inhibition, % at 9.4 µM | S. cerevisiae expressing PfHsp90, BacTiter-Glo ATP, 48 h; yeast lacking PDR1 and PDR3 efflux regulators;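 active = every replicate shows inhibition above about 80%, whatever the replicate mean, limit read from the data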;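 also: 0% = DMSO neutral controls and 100% = 20 µM radicicol positive controls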
SKKanGAS inh = blocks kanamycin growth of S. pyogenes SKKanGAS strain; inhibition, % at 7.5 µM; BacTiter-Glo, 6 h; 300,000 compounds, 1.3% hits;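 active = mean replicate score, as percent of positive control median, at least 50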;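 also: strain carries kanamycin resistance gene driven by streptokinase promoter and grows in 40 µg/ml kanamycin; loss of luminescence reflects streptokinase promoter inhibition or plain growth inhibition; 0% = median of DMSO wells and 100% = positive control at its reference dose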
tim10-1 inh = inhibits growth of tim10-1 mutant yeast. S. cerevisiae tim10-1 ts strain growth, BacTiter-Glo, 24 h. inhibition, % at 20 µM. 330,000 compounds, 2.2% hits. AID 463190;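 active = inhibition of at least 40%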;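 also: mutant grown at 25 °C; 0% = DMSO wells with yeast and 100% = wells holding no yeast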
tim23-1 inh = growth inhibitors of tim23-1 mutant yeast. inhibition, % at 20 µM. 330,000 compounds, 1.3% hits. S. cerevisiae tim23-1 growth, BacTiter-Glo luminescence, 24 h;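 active = growth inhibition of the mutant yeast at or above 50%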;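 also: temperature-sensitive mutant grown at 25 °C; plate controls were DMSO-treated mutant yeast for no effect and medium wells lacking yeast for full effect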
NLRP3 yeast inh = blocks the NALP3 inflammasome reconstituted in yeast. Yeast reconstituted NLRP3/ASC/caspase-1, beta-gal luminescence, 24 h. inhibition, % at 10 µM. 330,000 compounds, 0.39% hits. AID 2825;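 active = inhibition of 50% or more; inactive = inhibition below 50%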;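 also: plate controls were induced DMSO wells for no effect and uninduced yeast grown without galactose for full effect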
TIM10 inh = growth inhibitors of TIM10 yeast strain | S. cerevisiae TIM10 strain growth, BacTiter-Glo luminescence, 24 h | inhibition, % at 10 µM | 330,000 compounds, 1.4% hits | AID 463195;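 active = inhibition of 40% or more at the single tested concentration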;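 also: wild-type TIM10 isogenic control strain grown at permissive 25 °C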
tim10-1 confirm = tim10-1 yeast growth inhibition, confirmed | shares compounds with tim10-1 inh | S. cerevisiae tim10-1 ts strain growth, BacTiter-Glo, 24 h | inhibition, % at 20 µM | 7,400 compounds, 56% hits | AID 463213;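 active = inhibition of yeast growth at or above a set limit in either of two repeat tests at 20 µM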;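 also: tim10-1 mutant grown at permissive 25 °C to find synthetic lethal compounds; 0% = DMSO yeast wells and 100% = medium wells without yeast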
tim10 confirm = TIM10 yeast growth inhibition, confirmed. S. cerevisiae tim10 strain growth, BacTiter-Glo luminescence, 24 h. AID 463215. 4,600 compounds, 63% hits. inhibition, % at 10 µM. shares compounds with TIM10 inh;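 active = inhibition of yeast growth at or above a set limit in either of two replicates at 10 µM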;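 also: this counterscreen used the strain with wild-type TIM10; 0% = yeast with DMSO and 100% = medium wells lacking yeast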
An asterisk follows results filed as active.

`CCOC(=O)C1(CCOc2ccccc2)CCN(Cc2nccn2CC)CC1` gave PfHsp90 set2 3.0, SKKanGAS inh 11.4, tim10-1 inh 27.8, tim23-1 inh 12.5, NLRP3 yeast inh 9.5 and TIM10 inh 17.5.
`COc1ccc(-c2cc(=O)c3ccccc3[nH]2)cc1` gave PfHsp90 set2 -18.5, SKKanGAS inh 1.0, tim10-1 inh 4.5, tim23-1 inh 13.3, NLRP3 yeast inh 0.4 and TIM10 inh 17.4.
Screening CCCN1C(=O)/C(=C/c2ccc(C)s2)SC1=Nc1ccc(OC)cc1 returned PfHsp90 set2 7.1, SKKanGAS inh 18.1, tim10-1 inh 7.5, tim23-1 inh -6.2, NLRP3 yeast inh 17.7 and TIM10 inh 6.4.
O=C(Nc1ccc(Cl)cc1)N(Cc1cccs1)Cc1cccs1 was read as PfHsp90 set2 2.2, SKKanGAS inh 29.0, tim10-1 inh 47.2*, tim23-1 inh 46.8, NLRP3 yeast inh 10.1, TIM10 inh 57.2*, tim10-1 confirm 41.0* and tim10 confirm -16.8.
`O=C(CN1C(=O)NC2(CCOc3ccccc32)C1=O)NCCc1ccc(F)cc1` (centres undefined) gave PfHsp90 set2 5.7, tim10-1 inh -13.5, tim23-1 inh -6.2, NLRP3 yeast inh 6.1 and TIM10 inh -0.7.
`CCC(c1nnnn1CCc1ccccc1)N1CCN(c2ccc(OC)cc2)CC1` (centres undefined) gave PfHsp90 set2 -11.7, SKKanGAS inh -2.3, tim10-1 inh 41.0*, tim23-1 inh 26.2, NLRP3 yeast inh -25.7, TIM10 inh 43.4*, tim10-1 confirm 13.6 and tim10 confirm 23.7.
Screening CN1/C(=C\C(=S)Nc2ccccc2)C(C)(C)c2ccccc21 returned PfHsp90 set2 2.1, SKKanGAS inh -11.3, tim10-1 inh 50.9*, tim23-1 inh 33.7, NLRP3 yeast inh 9.3, TIM10 inh 48.5*, tim10-1 confirm 47.2* and tim10 confirm 55.6*.
`CCN(CC(=O)Nc1c(F)cccc1F)C(=O)CN1C(=O)C2CCCCC2C1=O` (centres undefined) gave PfHsp90 set2 18.5, tim10-1 inh -3.0, tim23-1 inh -2.4, NLRP3 yeast inh 10.4 and TIM10 inh -7.3.
Screening CN(C)C=Nc1ncc2c3ccccc3n(CCN(C)C)c2c1C#N returned PfHsp90 set2 -1.0, SKKanGAS inh 5.1, tim10-1 inh 51.3*, tim23-1 inh 44.3, NLRP3 yeast inh 6.2, TIM10 inh 75.8*, tim10-1 confirm 64.0* and tim10 confirm 74.8*.
COc1ccc(C(=O)/C=C\c2ccc(NC(=O)c3cccs3)cc2)cc1 was read as PfHsp90 set2 10.7, SKKanGAS inh 14.2, tim10-1 inh 43.3*, tim23-1 inh 20.3, NLRP3 yeast inh 0.0, TIM10 inh 48.3*, tim10-1 confirm 30.8* and tim10 confirm 40.1*.
For Cc1cccc(Cc2cnc(NC(=O)c3ccc(C)o3)s2)c1 the results were PfHsp90 set2 -14.4, SKKanGAS inh 77.1*, tim10-1 inh 55.2*, tim23-1 inh 47.7, NLRP3 yeast inh 24.1, TIM10 inh 45.2*, tim10-1 confirm 39.6* and tim10 confirm 48.1*.
N#Cc1nc(-c2cccs2)oc1NCc1ccccc1 was read as SKKanGAS inh 5.0, tim10-1 inh 28.9, tim23-1 inh 42.3, NLRP3 yeast inh 17.5 and TIM10 inh 17.3.
Screening COc1cc2c(cc1OC)CN(C1CCC(C(C)(C)C)CC1)CC2 (centres undefined) returned PfHsp90 set2 -11.3.
Screening O=c1ccc2cc(S(=O)(=O)N3CCN(c4cc(Cl)ccc4Cl)CC3)ccc2o1 returned SKKanGAS inh 0.7, tim10-1 inh 41.6*, tim23-1 inh 25.4, NLRP3 yeast inh 5.2, TIM10 inh 42.0*, tim10-1 confirm 23.9 and tim10 confirm 38.8*.
COc1ccc(C(=O)Cn2c(C(=O)/C=C/c3ccccc3)nc3ccccc32)cc1 was read as PfHsp90 set2 -18.5, SKKanGAS inh -5.6, tim10-1 inh 49.4*, tim23-1 inh 18.6, NLRP3 yeast inh 10.4, TIM10 inh 41.5*, tim10-1 confirm 43.5* and tim10 confirm 35.5*.
`O=C(CSc1n[nH]c(Cc2ccccc2)n1)Nc1ccccc1Br` gave PfHsp90 set2 33.5, SKKanGAS inh 0.2, tim10-1 inh 6.2, tim23-1 inh 15.2, NLRP3 yeast inh 7.3 and TIM10 inh -1.4.
`CC(=O)Nc1ccc(C(=O)OCc2ccccc2Cl)cc1` gave PfHsp90 set2 -20.2, SKKanGAS inh 4.1, tim10-1 inh 53.9*, tim23-1 inh 36.4, NLRP3 yeast inh 16.6, TIM10 inh 42.5*, tim10-1 confirm 26.0 and tim10 confirm 34.4*.
For CC1CCN(C(=O)/C(=C/c2ccccc2Cl)c2ccccc2)CC1 the results were PfHsp90 set2 -20.6, SKKanGAS inh 16.7, tim10-1 inh 41.5*, tim23-1 inh 36.8, NLRP3 yeast inh -7.4, TIM10 inh 41.5*, tim10-1 confirm 30.7 and tim10 confirm -26.6.
For Fc1ccccc1-c1nc2c(s1)CCc1onc(-c3ccc(Br)cc3)c1-2 the results were PfHsp90 set2 1.5, SKKanGAS inh 10.6, tim10-1 inh 4.1, tim23-1 inh -2.6, NLRP3 yeast inh 5.4 and TIM10 inh 14.9.
For CCOc1cccc(C(=O)NC(=S)Nc2cccnc2)c1 the results were PfHsp90 set2 -15.8, SKKanGAS inh -2.8, tim10-1 inh 19.5, tim23-1 inh 17.9, NLRP3 yeast inh 11.0 and TIM10 inh -8.6.
For COc1ccc(N=c2scc(-c3ccc(OC)cc3)n2CCO)cc1 the results were PfHsp90 set2 11.9, SKKanGAS inh 5.6, tim10-1 inh 40.7*, tim23-1 inh 40.6, NLRP3 yeast inh 16.9, TIM10 inh 9.1 and tim10-1 confirm 25.1.
`O=C(/C=C(\c1ccccc1)n1cncn1)c1ccccc1` gave PfHsp90 set2 8.9, SKKanGAS inh -0.1, tim10-1 inh 27.4, tim23-1 inh 17.8, NLRP3 yeast inh 8.6 and TIM10 inh 6.4.
Cc1cc(N/N=C/c2ccncc2)nc2ccccc12 was read as PfHsp90 set2 -17.1 and SKKanGAS inh 10.8.
